Reference: PubChem BioAssay (EPA / NIEHS)
Results filed as inconclusive are left out. The source made the active and inactive calls. How the source made its calls, unless noted: active means hit-call score of the fitted dose curve at least 0.9, where 1 is the maximum; inconclusive means response in the unintended direction; inactive means score below 0.9.

Assays:
[1] = BSK_3C_VCAM1: BioMAP Diversity Plus: 3C Assay for Vascular cell adhesion molecule 1 (VCAM1) Biomarker Activity (AID 2282999; active means hit-call score of the fitted dose curve at least 0.9, where 1 is the maximum; inactive means score below 0.9); settings: BioMAP 3C HUVEC, VCAM1 ELISA, cytokine-stimulated; actives raise or lower the signal
Method in brief: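 Human umbilical vein endothelial cells were dosed with compound for 24 h, after which cell-surface VCAM-1 was quantified by ELISA. Bidirectional curve fitting used DMSO as negative control and activity baseline.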

[2] = BSK_4H_Eotaxin3: BioMAP Diversity Plus: 4H Assay for Eotaxin 3 Biomarker Activity (AID 2283000; active means hit-call score of the fitted dose curve at least 0.9, where 1 is the maximum; inactive means score below 0.9); settings: primary human endothelial cells (HUVEC); actives raise or lower the signal
Method in brief: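 Human umbilical vein endothelial cells (BSK_4H system) dosed with test chemical; Eotaxin-3 (CCL26) measured by ELISA 24 h after dosing. Bidirectional curve fitting relative to DMSO negative control as baseline.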

[3] = read-out: Intercellular Adhesion Molecule 1 (ICAM1), ICAM1 (gene 3383); assay: BSK_3C_ICAM1: BioMAP Diversity Plus: 3C Assay for Intercellular Adhesion Molecule 1 (ICAM1) Biomarker Activity (AID 2283003; active means hit-call score of the fitted dose curve at least 0.9, where 1 is the maximum; inactive means score below 0.9); settings: primary human endothelial cells (HUVEC); actives raise or lower the signal
Method in brief: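 HUVEC primary cells stimulated under 3C conditions; ICAM1 measured by ELISA 24 h after compound dosing. Curves fitted bidirectionally against the DMSO baseline. Overt cytotoxicity checked by SRB staining of parallel cultures.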

[4] = BSK_3C_Proliferation: Cell Proliferation Assessment in the BioMAP Diversity Plus: 3C Assay (AID 2283006; active means hit-call score of the fitted dose curve at least 0.9, where 1 is the maximum; inactive means score below 0.9;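 on AC50: potency may reflect either rise or fall in cell number versus DMSO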); settings: primary human endothelial cells (HUVEC)
Method in brief: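 Subconfluent HUVEC (3C system) cultured with chemical; relative cell number read at 48 h by sulforhodamine B total-protein staining (0.1% SRB after 10% TCA fixation, 560 nm). Bidirectional fit relative to DMSO.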

[5] = target: Nuclear receptor subfamily 1 group I member 2 (Homo sapiens) (UniProt O75469); assay: ATG_PXR_TRANS: Attagene TRANS-FACTORIAL HepG2 Assay for human Pregnane X Receptor (PXR) (AID 2283008)
Method in brief: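 Read-out is fluorescence of labelled reporter cDNA fragments separated by capillary electrophoresis after RT-PCR and HpaI digestion. Source: HepG2 cells carrying PXR-GAL4/UAS reporter constructs, treated 24 h; activity fitted upward relative to DMSO.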

[6] = target: human RAR-related Orphan Receptor gamma (RORg), RORC (gene 6097) (UniProt P51449); assay: ATG_RORg_TRANS: Attagene TRANS-FACTORIAL HepG2 Assay for human RAR-related Orphan Receptor gamma (RORg) (AID 2283011)
Method in brief: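 Reporter transcripts from a transfected RORg-GAL4 chimera in HepG2 cells were quantified 24 h after dosing by RT-PCR, 6-FAM labelling, HpaI digestion and capillary electrophoresis; increases over DMSO baseline were fitted.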

[7] = target: Retinoic acid receptor RXR-alpha (Homo sapiens) (UniProt P19793); assay: ATG_RXRa_TRANS: Attagene TRANS-FACTORIAL HepG2 Assay for human Retinoid X Receptor alpha (RXRa) (AID 2283012)
Method in brief: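 HepG2 cells transiently transfected with GAL4-UAS reporter units and chimeric RXRa-Gal4 protein, treated 24 h. Reporter mRNA measured by RT-PCR, fluorescent labelling, HpaI digestion and capillary electrophoresis. Induction fitted against DMSO.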

[8] = target: human Retinoid X Receptor beta (RXRb), RXRB (gene 6257) (UniProt P28702); assay: ATG_RXRb_TRANS: Attagene TRANS-FACTORIAL HepG2 Assay for human Retinoid X Receptor beta (RXRb) (AID 2283013)
Method in brief: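 HepG2 cells were transiently transfected with multiplexed GAL4-UAS reporters and a chimeric RXRb-Gal4 construct, then exposed for 24 h. Reporter mRNA was quantified by RT-PCR, FAM labeling, HpaI digestion and capillary electrophoresis; gain of signal was scored against DMSO.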

[9] = read-out: E-selectin (Homo sapiens) (UniProt P16581); assay: BSK_3C_Eselectin: BioMAP Diversity Plus: 3C Assay for Eselectin Biomarker Activity (AID 2283015; active means hit-call score of the fitted dose curve at least 0.9, where 1 is the maximum; inactive means score below 0.9;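 further: cell surface E-selectin protein quantified by ELISA 24 h after dosing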); settings: primary human endothelial cells (HUVEC); actives raise or lower the signal
Method in brief: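 E-selectin ELISA readout, fitted bidirectionally relative to DMSO, taken 24 h post-dosing in HUVEC cultures of the 3C system. Overt cytotoxicity tracked with sulforhodamine B staining of parallel wells.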

[10] = read-out: Interleukin-1 alpha (IL1a), IL1A (gene 3552); assay: BSK_BE3C_IL1a: BioMAP Diversity Plus: BE3C Assay for Interleukin-1 alpha (IL1a) Biomarker Activity (AID 2283016; active means hit-call score of the fitted dose curve at least 0.9, where 1 is the maximum; inactive means score below 0.9); settings: primary human bronchial epithelial cells; actives raise or lower the signal
Method in brief: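 Human primary bronchial epithelial cells, 24 h chemical exposure; IL-1a quantified by ELISA, fitted bidirectionally against DMSO. Cytotoxicity assessed in parallel by SRB total-protein staining at the time of measurement.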

[11] = read-out: Monocyte Chemoattractant Protein-1 (MCP1), CCL2 (gene 6347); assay: BSK_3C_MCP1: BioMAP Diversity Plus: 3C Assay for Monocyte Chemoattractant Protein-1 (MCP1) Biomarker Activity (AID 2283017; active means hit-call score of the fitted dose curve at least 0.9, where 1 is the maximum; inactive means score below 0.9); settings: primary human endothelial cells (HUVEC); actives raise or lower the signal
Method in brief: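 MCP-1 was measured by ELISA 24 h after dosing in primary HUVEC 3C cultures and fitted in both directions relative to DMSO; cytotoxicity was checked by SRB total-protein staining in parallel wells.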

[12] = read-out: Monocyte Chemoattractant Protein-1 (MCP1), CCL2 (gene 6347); assay: BSK_4H_MCP1: BioMAP Diversity Plus: 4H Assay for Monocyte Chemoattractant Protein-1 (MCP1) Biomarker Activity (AID 2283018; active means hit-call score of the fitted dose curve at least 0.9, where 1 is the maximum; inactive means score below 0.9); settings: primary human endothelial cells (HUVEC); actives raise or lower the signal
Method in brief: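 Human umbilical vein endothelial cells (4H system) exposed to chemicals for 24 h in 96-well format. MCP-1 measured by ELISA; bidirectional fitting against DMSO, with SRB total-protein staining in parallel cultures for cytotoxicity.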

[13] = target: Peroxisome proliferator-activated receptor gamma (Homo sapiens) (UniProt P37231); assay: ATG_PPARg_TRANS: Attagene TRANS-FACTORIAL HepG2 Assay for human Peroxisome Proliferator-activated Receptor-gamma (PPARg) (AID 2283007)
Method in brief: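 Liver-derived HepG2 cells expressing an exogenous NR-Gal4 chimera alongside GAL4-UAS reporter genes; 24 h exposure. Fluorescence of reporter RT-PCR products, separated by capillary electrophoresis, gives mRNA induction relative to DMSO.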

[14] = target: human RAR-related Orphan Receptor beta (RORb), RORB (gene 6096) (UniProt Q92753); assay: ATG_RORb_TRANS: Attagene TRANS-FACTORIAL HepG2 Assay for human RAR-related Orphan Receptor beta (RORb) (AID 2283010)
Method in brief: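 HepG2 cells transiently transfected with GAL4-UAS reporter units expressing chimeric NR-Gal4 protein; reporter mRNA measured 24 h after dosing by RT-PCR, 6-FAM labelling and capillary electrophoresis. Gain-of-signal fitted relative to DMSO baseline.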

[15] = target: human Peroxisome Proliferator-activated Receptor delta (PPARd), PPARD (gene 5467) (UniProt Q03181); assay: ATG_PPARd_TRANS: Attagene TRANS-FACTORIAL HepG2 Assay for human Peroxisome Proliferator-activated Receptor delta (PPARd) (AID 2283002)
Method in brief: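 HepG2 cells transiently transfected with multiplexed GAL4-UAS reporter units and exogenous chimeric NR-Gal4 proteins; 24 h compound exposure. Reporter mRNA measured by RT-PCR, 6-FAM labelling, HpaI digestion and capillary electrophoresis; gain of signal versus DMSO.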

[16] = target: Retinoic acid receptor alpha (Homo sapiens) (UniProt P10276); assay: ATG_RARa_TRANS: Attagene TRANS-FACTORIAL HepG2 Assay for human Retinoic Acid Receptor alpha (RARa) (AID 2283005)
Method in brief: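 HepG2 cells transiently transfected with multiple reporter units expressing chimeric RARα-GAL4 fusion, with GAL4-UAS-driven reporters. After 24 h compound exposure, reporter mRNA induction quantified by RT-PCR and capillary electrophoresis with fluorescent labeling; gain-of-signal fitted relative to DMSO control.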

[17] = target: human Thyroid Receptor alpha (THRa1), THRA (gene 7067) (UniProt P10827); assay: ATG_THRa1_TRANS: Attagene TRANS-FACTORIAL HepG2 Assay for human Thyroid Receptor alpha (THRa1) (AID 2283014)
Method in brief: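 Transcripts from GAL4-UAS-driven reporters, measured after 24 h compound exposure by RT-PCR plus capillary electrophoresis of 6-FAM-labeled fragments, were fitted for gain of signal relative to DMSO. Cells: transiently transfected HepG2 expressing NR-Gal4 chimeras.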

[18] = target: human Peroxisome Proliferator-activated Receptor alpha (PPARa), PPARA (gene 5465) (UniProt Q07869); assay: ATG_PPARa_TRANS: Attagene TRANS-FACTORIAL HepG2 Assay for human Peroxisome Proliferator-activated Receptor alpha (PPARa) (AID 2283001)
Method in brief: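 Gain-of-signal endpoint: reporter mRNA induction relative to DMSO, detected by fluorescent RT-PCR and capillary electrophoresis. HepG2 cells transiently carried GAL4-UAS-driven reporter units plus NR-Gal4 fusion; exposure lasted 24 h.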

[19] = target: human Retinoic Acid Receptor gamma (RARg), RARG (gene 5916) (UniProt P13631); assay: ATG_RARg_TRANS: Attagene TRANS-FACTORIAL HepG2 Assay for human Retinoic Acid Receptor gamma (RARg) (AID 2283009)
Method in brief: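 HepG2 transiently transfected with GAL4-UAS reporter units and chimeric NR-Gal4 constructs; 24 h compound exposure. Reporter mRNA quantified by RT-PCR, FAM labeling, HpaI digestion and capillary electrophoresis; gain-of-signal versus DMSO.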

[20] = target: human Retinoic Acid Receptor beta (RARb), RARB (gene 5915) (UniProt P10826); assay: ATG_RARb_TRANS: Attagene TRANS-FACTORIAL HepG2 Assay for human Retinoic Acid Receptor beta (AID 2283004)
Method in brief: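 Induction of reporter mRNA from a chimeric RARb-Gal4 construct was measured by RT-PCR, FAM labelling, HpaI digestion and capillary electrophoresis. Measurements followed 24 h compound treatment of transiently transfected human HepG2 liver cells, with DMSO as baseline.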

Measured: AC50

human Retinoic Acid Receptor gamma (RARg), RARG (gene 5916), sequence (P13631 whole entry, looked up, the tested form may be a part): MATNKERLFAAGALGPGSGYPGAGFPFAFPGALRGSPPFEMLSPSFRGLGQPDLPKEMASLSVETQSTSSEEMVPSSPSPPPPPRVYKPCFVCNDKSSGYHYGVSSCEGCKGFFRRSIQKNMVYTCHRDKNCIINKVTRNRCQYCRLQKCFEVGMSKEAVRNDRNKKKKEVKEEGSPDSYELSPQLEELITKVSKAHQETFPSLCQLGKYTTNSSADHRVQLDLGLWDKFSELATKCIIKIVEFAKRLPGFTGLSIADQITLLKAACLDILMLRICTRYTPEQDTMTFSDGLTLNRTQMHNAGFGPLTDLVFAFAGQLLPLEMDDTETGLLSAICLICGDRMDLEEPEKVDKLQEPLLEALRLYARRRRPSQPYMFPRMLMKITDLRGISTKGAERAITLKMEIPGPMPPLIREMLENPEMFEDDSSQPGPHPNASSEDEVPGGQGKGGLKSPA
human RAR-related Orphan Receptor gamma (RORg), RORC (gene 6097), sequence (P51449 whole entry, looked up, the tested form may be a part): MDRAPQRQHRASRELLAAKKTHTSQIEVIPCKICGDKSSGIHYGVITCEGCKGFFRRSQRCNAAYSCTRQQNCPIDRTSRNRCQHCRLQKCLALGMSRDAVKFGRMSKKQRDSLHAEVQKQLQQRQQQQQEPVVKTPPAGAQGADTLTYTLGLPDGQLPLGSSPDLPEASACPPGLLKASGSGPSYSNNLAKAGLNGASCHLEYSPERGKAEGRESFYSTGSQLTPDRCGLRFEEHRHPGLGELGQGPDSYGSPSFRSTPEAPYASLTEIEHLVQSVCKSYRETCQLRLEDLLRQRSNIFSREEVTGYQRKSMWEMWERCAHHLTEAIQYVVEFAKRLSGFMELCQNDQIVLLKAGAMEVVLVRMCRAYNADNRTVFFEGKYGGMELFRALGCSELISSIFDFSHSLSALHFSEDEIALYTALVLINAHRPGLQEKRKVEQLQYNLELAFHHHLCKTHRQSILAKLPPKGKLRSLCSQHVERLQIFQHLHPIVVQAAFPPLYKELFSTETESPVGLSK
human Thyroid Receptor alpha (THRa1), THRA (gene 7067), sequence (P10827 whole entry, looked up, the tested form may be a part): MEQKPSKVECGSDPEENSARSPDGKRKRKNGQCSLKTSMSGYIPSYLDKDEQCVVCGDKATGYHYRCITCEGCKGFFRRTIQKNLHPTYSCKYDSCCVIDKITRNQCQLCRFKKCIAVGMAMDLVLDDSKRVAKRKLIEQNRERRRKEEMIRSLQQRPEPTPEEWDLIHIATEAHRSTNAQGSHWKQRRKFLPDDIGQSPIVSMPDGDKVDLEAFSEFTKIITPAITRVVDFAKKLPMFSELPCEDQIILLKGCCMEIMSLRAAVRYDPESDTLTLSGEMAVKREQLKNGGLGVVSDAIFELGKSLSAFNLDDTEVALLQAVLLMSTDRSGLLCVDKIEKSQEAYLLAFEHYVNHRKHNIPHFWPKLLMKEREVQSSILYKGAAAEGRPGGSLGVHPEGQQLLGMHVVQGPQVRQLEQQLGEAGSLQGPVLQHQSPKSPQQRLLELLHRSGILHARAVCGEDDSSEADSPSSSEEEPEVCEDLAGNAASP
human Retinoid X Receptor beta (RXRb), RXRB (gene 6257), sequence (P28702 whole entry, looked up, the tested form may be a part): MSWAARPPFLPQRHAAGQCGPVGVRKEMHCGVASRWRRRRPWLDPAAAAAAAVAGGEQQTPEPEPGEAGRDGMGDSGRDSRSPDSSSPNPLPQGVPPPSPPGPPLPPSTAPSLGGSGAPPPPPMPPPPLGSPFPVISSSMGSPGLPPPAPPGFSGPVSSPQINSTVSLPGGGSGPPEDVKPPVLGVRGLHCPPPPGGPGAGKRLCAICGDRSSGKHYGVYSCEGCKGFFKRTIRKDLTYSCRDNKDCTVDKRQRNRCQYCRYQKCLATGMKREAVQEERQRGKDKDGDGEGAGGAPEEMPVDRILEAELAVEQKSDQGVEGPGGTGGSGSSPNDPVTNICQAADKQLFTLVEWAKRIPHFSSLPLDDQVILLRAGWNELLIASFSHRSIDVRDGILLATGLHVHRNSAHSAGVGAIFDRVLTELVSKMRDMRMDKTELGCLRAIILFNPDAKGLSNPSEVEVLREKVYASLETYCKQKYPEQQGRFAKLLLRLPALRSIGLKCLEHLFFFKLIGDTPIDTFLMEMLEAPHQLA
human RAR-related Orphan Receptor beta (RORb), RORB (gene 6096), sequence (Q92753 whole entry, looked up, the tested form may be a part): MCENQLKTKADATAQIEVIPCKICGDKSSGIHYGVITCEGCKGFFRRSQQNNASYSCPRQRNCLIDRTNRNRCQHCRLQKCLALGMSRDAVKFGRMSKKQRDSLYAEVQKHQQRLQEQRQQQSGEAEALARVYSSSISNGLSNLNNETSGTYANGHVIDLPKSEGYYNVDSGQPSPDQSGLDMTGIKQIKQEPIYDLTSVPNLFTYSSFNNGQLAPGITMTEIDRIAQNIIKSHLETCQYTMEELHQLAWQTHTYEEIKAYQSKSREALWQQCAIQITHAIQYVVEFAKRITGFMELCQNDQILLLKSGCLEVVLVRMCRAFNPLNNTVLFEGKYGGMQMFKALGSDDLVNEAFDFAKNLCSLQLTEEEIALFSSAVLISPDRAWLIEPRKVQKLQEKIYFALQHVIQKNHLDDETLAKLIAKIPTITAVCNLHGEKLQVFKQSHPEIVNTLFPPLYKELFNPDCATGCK
Peroxisome proliferator-activated receptor gamma (Homo sapiens), sequence (P37231 whole entry, looked up, the tested form may be a part): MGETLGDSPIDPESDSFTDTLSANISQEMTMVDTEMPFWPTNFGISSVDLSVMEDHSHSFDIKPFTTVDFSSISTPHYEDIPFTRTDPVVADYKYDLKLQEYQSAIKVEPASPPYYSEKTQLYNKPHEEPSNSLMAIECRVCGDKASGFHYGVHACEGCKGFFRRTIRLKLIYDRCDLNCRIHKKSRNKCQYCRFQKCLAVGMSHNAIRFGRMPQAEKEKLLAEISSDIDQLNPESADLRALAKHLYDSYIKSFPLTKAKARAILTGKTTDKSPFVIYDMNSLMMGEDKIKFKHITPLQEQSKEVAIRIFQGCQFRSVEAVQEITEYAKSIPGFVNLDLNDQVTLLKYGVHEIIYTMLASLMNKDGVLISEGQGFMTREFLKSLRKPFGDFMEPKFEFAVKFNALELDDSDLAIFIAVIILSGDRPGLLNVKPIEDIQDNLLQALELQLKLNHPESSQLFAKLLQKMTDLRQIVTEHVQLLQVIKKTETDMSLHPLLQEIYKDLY
human Peroxisome Proliferator-activated Receptor alpha (PPARa), PPARA (gene 5465), sequence (Q07869 whole entry, looked up, the tested form may be a part): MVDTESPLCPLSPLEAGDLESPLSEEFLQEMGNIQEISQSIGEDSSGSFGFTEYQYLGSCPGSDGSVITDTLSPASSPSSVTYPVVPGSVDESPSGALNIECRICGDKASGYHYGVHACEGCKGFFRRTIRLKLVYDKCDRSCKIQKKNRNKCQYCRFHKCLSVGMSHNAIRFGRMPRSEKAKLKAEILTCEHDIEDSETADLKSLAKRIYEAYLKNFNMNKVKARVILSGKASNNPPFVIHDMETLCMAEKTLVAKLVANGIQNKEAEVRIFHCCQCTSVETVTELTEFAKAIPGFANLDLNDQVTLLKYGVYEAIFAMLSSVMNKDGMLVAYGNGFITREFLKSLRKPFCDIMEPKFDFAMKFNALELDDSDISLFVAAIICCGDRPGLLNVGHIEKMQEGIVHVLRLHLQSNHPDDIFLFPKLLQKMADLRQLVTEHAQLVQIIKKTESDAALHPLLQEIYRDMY
Retinoic acid receptor RXR-alpha (Homo sapiens), sequence (P19793 whole entry, looked up, the tested form may be a part): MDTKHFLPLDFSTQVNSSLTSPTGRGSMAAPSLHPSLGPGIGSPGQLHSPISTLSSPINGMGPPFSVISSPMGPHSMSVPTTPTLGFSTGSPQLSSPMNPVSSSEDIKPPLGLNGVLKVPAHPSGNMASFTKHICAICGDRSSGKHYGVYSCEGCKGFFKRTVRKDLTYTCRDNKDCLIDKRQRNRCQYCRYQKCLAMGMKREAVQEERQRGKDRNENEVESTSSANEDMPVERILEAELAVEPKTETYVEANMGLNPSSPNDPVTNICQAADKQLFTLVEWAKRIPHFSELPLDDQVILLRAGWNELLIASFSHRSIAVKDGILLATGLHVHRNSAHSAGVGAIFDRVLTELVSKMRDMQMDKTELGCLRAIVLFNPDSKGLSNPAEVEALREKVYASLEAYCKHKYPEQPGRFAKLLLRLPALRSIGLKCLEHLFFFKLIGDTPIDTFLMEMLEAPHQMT
human Peroxisome Proliferator-activated Receptor delta (PPARd), PPARD (gene 5467), sequence (Q03181 whole entry, looked up, the tested form may be a part): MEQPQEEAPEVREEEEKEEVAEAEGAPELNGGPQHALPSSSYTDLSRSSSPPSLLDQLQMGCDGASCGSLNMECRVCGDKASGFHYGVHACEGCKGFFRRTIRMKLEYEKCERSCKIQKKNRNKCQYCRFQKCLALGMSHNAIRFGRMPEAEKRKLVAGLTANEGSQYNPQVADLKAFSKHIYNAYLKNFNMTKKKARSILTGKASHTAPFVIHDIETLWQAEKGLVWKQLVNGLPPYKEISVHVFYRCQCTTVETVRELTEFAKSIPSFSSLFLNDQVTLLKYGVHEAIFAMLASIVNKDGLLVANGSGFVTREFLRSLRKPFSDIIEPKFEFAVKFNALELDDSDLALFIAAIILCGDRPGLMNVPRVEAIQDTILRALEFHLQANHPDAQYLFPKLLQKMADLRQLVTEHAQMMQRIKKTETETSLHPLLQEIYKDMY
Nuclear receptor subfamily 1 group I member 2 (Homo sapiens), sequence (O75469 whole entry, looked up, the tested form may be a part): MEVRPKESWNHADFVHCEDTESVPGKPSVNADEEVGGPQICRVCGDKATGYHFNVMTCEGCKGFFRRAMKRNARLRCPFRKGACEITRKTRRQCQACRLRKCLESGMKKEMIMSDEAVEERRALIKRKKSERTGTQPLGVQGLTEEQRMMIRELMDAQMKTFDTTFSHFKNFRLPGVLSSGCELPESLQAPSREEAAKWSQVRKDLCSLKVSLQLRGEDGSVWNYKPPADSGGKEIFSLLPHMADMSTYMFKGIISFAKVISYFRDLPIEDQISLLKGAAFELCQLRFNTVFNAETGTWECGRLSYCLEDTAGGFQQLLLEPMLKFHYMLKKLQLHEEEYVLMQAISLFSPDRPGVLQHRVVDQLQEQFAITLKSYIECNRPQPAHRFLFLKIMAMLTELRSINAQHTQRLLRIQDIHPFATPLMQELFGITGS

COP(N)(=S)OC
not listed: [13] | [14] | [15] | [16] | [17] | [18] | [19] | [20]
inactive: all other assays above

Nc1ccc(Sc2ccc(N)cc2)cc1
active: [13] 57.1 µM | [5] 50.6 µM
inactive: [14] | [6] | [7]

CC1(C)CN=C(NN=C(/C=C/c2ccc(C(F)(F)F)cc2)/C=C/c2ccc(C(F)(F)F)cc2)NC1
inactive: [15] | [16] | [5] | [7] | [17]

CNC(=O)Oc1ccc(N(C)C)c(C)c1
inactive: [13] | [5] | [7] | [8]

N#C/C=C/c1ccccc1
active: [13] 10.1 µM
inactive: [18] | [5] | [19] | [14] | [6] | [8] | [17]

C/C(=N\NC(=O)Nc1cc(F)cc(F)c1)c1ncccc1C(=O)O
inactive: [18] | [13] | [5] | [14] | [7] | [17]

CCOC(=O)c1ccccc1N
inactive: [18] | [13] | [5] | [14] | [6] | [17]

Oc1ccc(I)cc1
inactive: [18] | [13] | [5] | [7] | [17]

CC(Cc1ccc(OCC(=O)O)cc1)NCC(O)c1csc(C(F)(F)F)n1 (centres undefined)
inactive: [1] | [2] | [3] | [4] | [13] | [9] | [10] | [11] | [12]

O=C(CBr)OCc1ccccc1
inactive: [13] | [7]

NNC(N)=S
inactive: [15] | [13] | [14] | [6] | [7]

O=S1(=O)OCC2C(CO1)C1(Cl)C(Cl)=C(Cl)C2(Cl)C1(Cl)Cl (centres undefined)
inactive: [1] | [3] | [19] | [7] | [9] | [10] | [11]
active: [2] 13.1 µM | [4] 25.1 µM | [5] 2.37 µM | [12] 10.1 µM

CCCCN(CC)C(=O)SCCC
inactive: [13] | [5] | [19] | [6]

O=NN1CCCC1
inactive: [18] | [15] | [13] | [5] | [19] | [6] | [17]

FC(F)(F)c1ccc(Cl)cc1
inactive: [15] | [20] | [13] | [5] | [7]
